{"source": "the supplement of paper PMC10646978", "note": "± gives the standard deviation.", "data": [{"system": "RAW-Dual (murine macrophage reporter line)", "experiment": "NF-kB reporter (SEAP) activity fold change vs agonist alone; higher = enhanced NF-kB activity", "details": "modulator concentration 10 µM; agonist: MPLA […]", "outline": "(§1)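 RAW-Dual murine macrophage reporter cells were plated at 50 000 per well in 384-well plates, pin-transferred compound to 10 μM final, and pre-incubated for 1 hour at 37 °C before a PRR agonist was added and the cells incubated overnight. NF-κB activity was read from supernatant SEAP with QUANTI-Blue at 620 nm absorbance, and IRF activity from Lucia luciferase with QUANTI-Luc by luminescence. Each signal was expressed as fold change by dividing by the mean agonist-only control on the same plate. Two replicate plates were averaged, with errors obtained by propagation.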", "values": [{"smiles": "O=C(c1cc(C(F)(F)F)cc(C(F)(F)F)c1)N1CCOCC1CO", "note": "(stereo unspecified)", "NF-kB reporter": "0.869 ± 0.099"}, {"smiles": "CC1CCN(c2nccnc2Oc2ccc(C(=O)N3CCN(c4ccc(F)cc4)CC3)cc2)CC1", "NF-kB reporter": "0.709 ± 0.047"}, {"smiles": "CC1=NN(c2ccc(Cl)cc2)C(=O)C1=Cc1c(C)nn(-c2ccc(C)cc2C)c1O", "NF-kB reporter": "0.944 ± 0.051"}, {"smiles": "Cc1cc(N2CCCCC2)nc2ccccc12", "NF-kB reporter": "0.73 ± 0.093"}, {"smiles": "COc1cccc2c1C(=O)c1c(O)c3c(c(O)c1C2=O)C[C@@](O)(C(=O)CO)C[C@@H]3O[C@H]1C[C@H](N)[C@@H](O)[C@H](C)O1.Cl", "NF-kB reporter": "0.0992 ± 0.0043"}, {"smiles": "COc1cc(O)c2c(=O)cc(-c3ccc(O)cc3)oc2c1", "NF-kB reporter": "1.01 ± 0.024"}, {"smiles": "CCOc1nc2cccc(C(=O)O)c2n1Cc1ccc(-c2ccccc2-c2nnn[nH]2)cc1", "note": "[Prestw-1258]", "NF-kB reporter": "0.925 ± 0.074"}, {"smiles": "O=C1C=C(c2c(O)ccc3ccccc23)c2ccccc2C1=O", "NF-kB reporter": "1.66 ± 0.19"}, {"smiles": "CCNC(=O)CCC/C=C\\C[C@@H]1[C@@H](/C=C/C(O)CCc2ccccc2)[C@@H](O)C[C@@H]1O", "note": "(stereo partly specified)", "NF-kB reporter": "0.953 ± 0.041"}, {"smiles": "Br.O=S(=O)(c1ccc(-c2csc(Nc3ccc(F)cc3)n2)cc1)N1CCOCC1", "NF-kB reporter": "2.17 ± 0.15"}, {"smiles": "OC(c1cc(C(F)(F)F)nc2c(C(F)(F)F)cccc12)C1CCCCN1", "note": "(stereo unspecified) [Prestw-126]", "NF-kB reporter": "0.887 ± 0.059"}, {"smiles": "O=S(=O)(c1cccc2ccccc12)n1nnc2ccccc21", "NF-kB reporter": "1.05 ± 0.08"}, {"smiles": "COc1cc(/C=C/C(=O)/C=C(O)/C=C/c2ccc(O)c(OC)c2)ccc1O", "NF-kB reporter": "2.02 ± 0.15"}, {"smiles": "Nc1ncn(C2OC(CO)C(O)C2O)c(=O)n1", "note": "(stereo unspecified)", "NF-kB reporter": "4.3 ± 0.27"}, {"smiles": "O=C(NC1CC2CCC1C2)c1ccccc1Cl", "note": "(stereo unspecified)", "NF-kB reporter": "1.08 ± 0.099"}, {"smiles": "CC(C)Nc1cc(-c2c[nH]c(C(=O)N[C@H](CO)c3cccc(Cl)c3)c2)c(Cl)cn1", "NF-kB reporter": "0.158 ± 0.01"}, {"smiles": "O=C(NN=Cc1sc2ccccc2c1Cl)c1ccncc1", "NF-kB reporter": "0.931 ± 0.058"}, {"smiles": "O=C(NCCc1cn2ccccc2n1)c1ccccc1Br", "NF-kB reporter": "1.03 ± 0.056"}, {"smiles": "Cc1[nH]nc(-c2ccc(OCc3ccccc3)c(C)c2O)c1-c1cnn(-c2ccccc2)c1", "NF-kB reporter": "0.784 ± 0.049"}, {"smiles": "C#CCC(Cc1cnc2nc(N)nc(N)c2n1)c1ccc(C(=O)N[C@@H](CCC(=O)O)C(=O)O)cc1", "note": "(stereo partly specified)", "NF-kB reporter": "0.778 ± 0.038"}, {"smiles": "O=C(C=Cc1ccccc1)NC(NC(=S)Nc1cccc2cccnc12)C(Cl)(Cl)Cl", "note": "(stereo unspecified)", "NF-kB reporter": "0.624 ± 0.048"}]}, {"system": "RAW-Dual (murine macrophage reporter line)", "experiment": "IRF reporter (Lucia luciferase) activity fold change vs agonist alone; higher = enhanced IRF activity", "details": "modulator concentration 10 µM; agonist: 3'3'-cGAMP 10 ug/mL", "outline": "as §1", "values": [{"smiles": "Cc1ccc(S(=O)(=O)N2CCN(C(C)C)CC2)cc1", "IRF reporter": "0.96 ± 0.17"}, {"smiles": "CCN1C(=O)C(=Cc2nc3ccccc3c(=O)n2-c2ccc(C)cc2)c2ccccc21", "IRF reporter": "0.89 ± 0.035"}, {"smiles": "O=S(=O)(Nc1nc2ccccc2nc1Nc1ccc2c(c1)OCCO2)c1cccs1", "IRF reporter": "0.85 ± 0.028"}, {"smiles": "O=C1CC(c2ccc(O)cc2)Oc2cc(O)cc(O)c21", "note": "(stereo unspecified)", "IRF reporter": "0.746 ± 0.031"}, {"smiles": "C=CCc1ccc(OCCCOc2ccccc2C(C)=O)c(OC)c1", "IRF reporter": "0.66 ± 0.026"}, {"smiles": "CCNc1nc(S)nc(NC(C)C)n1", "IRF reporter": "0.731 ± 0.041"}, {"smiles": "Cl.O[C@@H](CNC[C@H](O)[C@H]1CCc2cc(F)ccc2O1)[C@@H]1CCc2cc(F)ccc2O1", "IRF reporter": "0.68 ± 0.087"}, {"smiles": "CNc1nc(Nc2ccc(C)c(C)c2)c2nccnc2n1", "IRF reporter": "0.992 ± 0.069"}, {"smiles": "O=C(NCCOc1cccc2cccnc12)c1c(F)cccc1F", "IRF reporter": "0.961 ± 0.048"}, {"smiles": "CCNC(=O)c1ccc(CN2CCc3ccccc3C2)cc1", "IRF reporter": "0.905 ± 0.039"}, {"smiles": "Cc1ccc(N2CC(C(=O)NCC3CCCO3)CC2=O)cc1", "note": "(stereo unspecified)", "IRF reporter": "1.03 ± 0.22"}, {"smiles": "Cc1cc(Cl)ccc1OCCCC(=O)NO", "IRF reporter": "0.234 ± 0.014"}, {"smiles": "Cc1ccc(/C(=C\\CN2CCCC2)c2ccccn2)cc1.Cl.O", "IRF reporter": "0.672 ± 0.03"}, {"smiles": "Cc1cc(C)c(NC(=O)c2ccc(Oc3nccs3)cc2)c(C)c1", "IRF reporter": "0.844 ± 0.048"}, {"smiles": "O=C1OC(CNS(=O)(=O)c2ccccc2Cl)CN1c1ccc(Cl)c(Cl)c1", "note": "(stereo unspecified)", "IRF reporter": "1.13 ± 0.06"}, {"smiles": "Cc1nc2ccc(CN(C)c3ccc(C(=O)N[C@@H](CCC(=O)O)C(=O)O)s3)cc2c(=O)[nH]1", "IRF reporter": "0.863 ± 0.042"}, {"smiles": "CN(C)CCCN1c2ccccc2Sc2ccc(Cl)cc21", "note": "[Prestw-64]", "IRF reporter": "0.71 ± 0.037"}, {"smiles": "CS(=O)(=O)N(CC(=O)Nc1ccccc1Br)c1ccc(Cl)c(C(F)(F)F)c1", "IRF reporter": "1.15 ± 0.055"}, {"smiles": "O=C(OCCO)c1cc(Cl)c(C(=O)OCCO)cc1Cl", "IRF reporter": "0.987 ± 0.034"}, {"smiles": "O=C(c1cc(C(F)(F)F)cc(C(F)(F)F)c1)N1CCOCC1CO", "note": "(stereo unspecified)", "IRF reporter": "0.969 ± 0.072"}, {"smiles": "CC1CCN(c2nccnc2Oc2ccc(C(=O)N3CCN(c4ccc(F)cc4)CC3)cc2)CC1", "IRF reporter": "0.684 ± 0.032"}, {"smiles": "CC1=NN(c2ccc(Cl)cc2)C(=O)C1=Cc1c(C)nn(-c2ccc(C)cc2C)c1O", "IRF reporter": "0.891 ± 0.031"}, {"smiles": "Cc1cc(N2CCCCC2)nc2ccccc12", "IRF reporter": "0.982 ± 0.032"}, {"smiles": "COc1cccc2c1C(=O)c1c(O)c3c(c(O)c1C2=O)C[C@@](O)(C(=O)CO)C[C@@H]3O[C@H]1C[C@H](N)[C@@H](O)[C@H](C)O1.Cl", "IRF reporter": "0.0174 ± 0.0046"}, {"smiles": "COc1cc(O)c2c(=O)cc(-c3ccc(O)cc3)oc2c1", "IRF reporter": "0.795 ± 0.11"}, {"smiles": "CCOc1nc2cccc(C(=O)O)c2n1Cc1ccc(-c2ccccc2-c2nnn[nH]2)cc1", "note": "[Prestw-1258]", "IRF reporter": "0.918 ± 0.029"}, {"smiles": "O=C1C=C(c2c(O)ccc3ccccc23)c2ccccc2C1=O", "IRF reporter": "0.0196 ± 0.0013"}, {"smiles": "CCNC(=O)CCC/C=C\\C[C@@H]1[C@@H](/C=C/C(O)CCc2ccccc2)[C@@H](O)C[C@@H]1O", "note": "(stereo partly specified)", "IRF reporter": "0.994 ± 0.055"}, {"smiles": "Br.O=S(=O)(c1ccc(-c2csc(Nc3ccc(F)cc3)n2)cc1)N1CCOCC1", "IRF reporter": "0.768 ± 0.096"}, {"smiles": "OC(c1cc(C(F)(F)F)nc2c(C(F)(F)F)cccc12)C1CCCCN1", "note": "(stereo unspecified) [Prestw-126]", "IRF reporter": "1.13 ± 0.076"}, {"smiles": "O=S(=O)(c1cccc2ccccc12)n1nnc2ccccc21", "IRF reporter": "1.09 ± 0.29"}, {"smiles": "COc1cc(/C=C/C(=O)/C=C(O)/C=C/c2ccc(O)c(OC)c2)ccc1O", "IRF reporter": "0.0871 ± 0.0028"}, {"smiles": "Nc1ncn(C2OC(CO)C(O)C2O)c(=O)n1", "note": "(stereo unspecified)", "IRF reporter": "0.541 ± 0.026"}, {"smiles": "O=C(NC1CC2CCC1C2)c1ccccc1Cl", "note": "(stereo unspecified)", "IRF reporter": "0.983 ± 0.049"}, {"smiles": "CC(C)Nc1cc(-c2c[nH]c(C(=O)N[C@H](CO)c3cccc(Cl)c3)c2)c(Cl)cn1", "IRF reporter": "0.677 ± 0.022"}, {"smiles": "O=C(NN=Cc1sc2ccccc2c1Cl)c1ccncc1", "IRF reporter": "0.808 ± 0.028"}, {"smiles": "O=C(NCCc1cn2ccccc2n1)c1ccccc1Br", "IRF reporter": "1 ± 0.048"}, {"smiles": "Cc1[nH]nc(-c2ccc(OCc3ccccc3)c(C)c2O)c1-c1cnn(-c2ccccc2)c1", "IRF reporter": "0.95 ± 0.026"}, {"smiles": "C#CCC(Cc1cnc2nc(N)nc(N)c2n1)c1ccc(C(=O)N[C@@H](CCC(=O)O)C(=O)O)cc1", "note": "(stereo partly specified)", "IRF reporter": "0.774 ± 0.18"}, {"smiles": "O=C(C=Cc1ccccc1)NC(NC(=S)Nc1cccc2cccnc12)C(Cl)(Cl)Cl", "note": "(stereo unspecified)", "IRF reporter": "0.452 ± 0.027"}]}]}
